IDE exosite inh = exo-site inhibitors of human IDE, primary screen, biochemical, fluorescence anisotropy, probe displacement; z-score at 20 µM; purified IDE, FL-6b probe fluorescence polarization; active compounds read low; Insulin-degrading enzyme (Homo sapiens), P14735; actives 6.3% (n = 17,000); AID 1259349, 2017;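 active = z-score of -3 or lower, meaning strong loss of probe binding signal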;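 note: His-tagged human IDE residues 42-1019 made in E. coli with 30 nM FL-6b probe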
Target sequence (P14735 42-1019 limits assumed): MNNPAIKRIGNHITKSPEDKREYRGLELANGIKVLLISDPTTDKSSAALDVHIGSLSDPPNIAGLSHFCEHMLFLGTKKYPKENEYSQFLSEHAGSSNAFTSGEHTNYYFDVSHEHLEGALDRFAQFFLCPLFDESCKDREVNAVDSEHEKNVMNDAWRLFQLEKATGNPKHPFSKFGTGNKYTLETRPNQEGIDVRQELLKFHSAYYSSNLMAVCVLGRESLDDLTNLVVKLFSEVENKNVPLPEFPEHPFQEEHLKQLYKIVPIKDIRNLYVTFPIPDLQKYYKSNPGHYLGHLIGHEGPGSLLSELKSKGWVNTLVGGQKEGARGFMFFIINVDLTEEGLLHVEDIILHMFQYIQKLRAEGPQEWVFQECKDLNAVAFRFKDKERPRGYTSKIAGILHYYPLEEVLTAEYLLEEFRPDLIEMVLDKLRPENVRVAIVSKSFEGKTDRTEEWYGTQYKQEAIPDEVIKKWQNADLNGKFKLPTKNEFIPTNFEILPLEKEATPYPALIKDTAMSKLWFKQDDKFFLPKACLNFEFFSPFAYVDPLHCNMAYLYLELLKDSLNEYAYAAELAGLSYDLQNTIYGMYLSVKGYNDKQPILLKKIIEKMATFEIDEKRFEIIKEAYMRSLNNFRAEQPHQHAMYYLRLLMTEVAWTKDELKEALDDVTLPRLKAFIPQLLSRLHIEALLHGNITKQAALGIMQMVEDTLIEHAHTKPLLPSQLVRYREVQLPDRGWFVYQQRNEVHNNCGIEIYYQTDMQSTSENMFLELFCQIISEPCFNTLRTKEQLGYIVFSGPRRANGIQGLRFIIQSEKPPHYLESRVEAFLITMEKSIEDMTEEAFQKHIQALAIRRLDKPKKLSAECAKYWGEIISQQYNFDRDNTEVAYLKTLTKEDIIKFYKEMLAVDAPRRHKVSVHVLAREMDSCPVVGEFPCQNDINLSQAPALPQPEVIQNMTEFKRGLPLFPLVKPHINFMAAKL
An asterisk follows results filed as active. Only a selection was taken, and hits are over-represented in it overall.

SMILES	IDE exosite inh
COc1ccc(-c2ccc([C@@H]3[C@H](C#N)N[C@H]3CO)cc2)cc1	4.1
COc1cccc(-c2ccc([C@H]3[C@H]4CN(CC5CC5)CCCCN4[C@H]3CO)cc2)c1	-4.1*
O=C(c1cccnc1)N1CC(=O)N2[C@H](C1)[C@H](c1ccc(-c3cccnc3)cc1)[C@@H]2CO	1.8
CCC(=O)N1[C@H](CO)[C@@H](c2ccccc2)[C@@H]1CN(CC)C(=O)c1ccccc1	-0.019
COc1ccccc1NC(=O)N1CCCCN2[C@H](CO)[C@H](c3ccc(-c4cccc(C)c4)cc3)[C@@H]2C1	-0.063
COc1ccc(C#Cc2ccc([C@@H]3[C@H](CO)N4C(=O)CN(C(=O)C5CCOCC5)C[C@@H]34)cc2)cc1	3.3
CS(=O)(=O)N1[C@@H](C#N)[C@H](c2ccccc2)[C@@H]1CO	1.3
COc1cccc(C#Cc2ccc([C@H]3[C@H]4CN(C(C)=O)CC(=O)N4[C@H]3CO)cc2)c1	-7.9*
O=C(CC1CC1)N1CC(=O)N2[C@H](CO)[C@@H](c3ccc(-c4ccccc4)cc3)[C@@H]2C1	-5.8*
CC(C)NC(=O)N1CCCCN2[C@H](C1)[C@H](c1ccc(C#Cc3ccccc3F)cc1)[C@@H]2CO	-9.6*
CCCC#Cc1ccc([C@H]2[C@@H](CO)N(C(C)=O)[C@@H]2CNC(=O)C2CC2)cc1	-0.67
COc1ccc(C#Cc2ccc([C@H]3[C@H]4CN(C)CCCCN4[C@H]3CO)cc2)cc1	-0.084
O=C(NC[C@H]1N[C@H](CO)[C@@H]1c1ccccc1)c1ccccc1F	0.72
Cc1cccc(-c2ccc([C@@H]3[C@@H](CO)N4CCCCN(C(=O)c5ccc6c(c5)OCO6)C[C@H]34)cc2)c1	0.5
C[C@@H](O)C#Cc1ccc([C@@H]2[C@@H](CO)N3CCCCN(S(=O)(=O)Cc4ccccc4)C[C@H]23)cc1	4.6
COc1ccc2c3c([nH]c2c1)[C@H](CO)N(S(C)(=O)=O)CC31CCN(C(=O)Nc2ccccc2)CC1	0.71
O=C(Nc1cccc(F)c1)N1CCCCN2[C@H](CO)[C@H](c3ccc(-c4ccccc4F)cc3)[C@H]2C1	1.7
COc1ccc(-c2ccc([C@H]3[C@@H](CO)N4C(=O)CN(C(=O)C5CC5)C[C@@H]34)cc2)cc1	-0.095
O=C(c1cccnc1)N1CC(=O)N2[C@H](C1)[C@@H](c1ccc(/C=C/c3ccccc3)cc1)[C@@H]2CO	-7.7*
CCC(=O)N1CC(=O)N2[C@@H](CO)[C@H](c3ccc(C#CC4CCCCC4)cc3)[C@@H]2C1	3.6
CCC(=O)N1CC(=O)N2[C@@H](CO)[C@H](c3ccc(C#Cc4cccnc4)cc3)[C@@H]2C1	-0.53
CN1C(=O)c2cc(NC(=O)Cc3cccs3)ccc2OC[C@H]2O[C@@H](CC(=O)NCc3ccc(-c4ccccc4)cc3)CC[C@H]21	-0.38
CC[C@@H]1C/C=C\C[C@H](c2ccccc2)NC(=O)CCC(=O)N1	1
O=C(C1CC1)N1CC(=O)N2[C@H](CO)[C@H](c3ccc(-c4ccccc4F)cc3)[C@@H]2C1	1.2
COCC(=O)N1[C@H](C#N)[C@H](c2ccc(C#Cc3ccccc3F)cc2)[C@H]1CO	-2.3
SMILES	IDE exosite inh
COc1ccc(-c2ccc([C@@H]3[C@@H](CO)N4C(=O)CNC[C@H]34)cc2)cc1	2.7
CCC(=O)N1CCCCN2[C@H](CO)[C@H](c3ccc(-c4ccc(F)cc4)cc3)[C@H]2C1	3.3
CCC(=O)N1CCCCN2[C@@H](CO)[C@@H](c3ccc(C#CCOC)cc3)[C@@H]2C1	2.5
N#C[C@H]1[C@@H](c2ccccc2-c2ccccc2F)[C@H](CO)N1C(=O)C1CC1	2
C/C=C/c1ccc([C@@H]2[C@H](C#N)N(C(=O)c3cccnc3)[C@H]2CO)cc1	0.33
O=S(=O)(c1ccc(Cl)cc1)N1[C@@H]2CNC[C@H]1C2c1ccc(-c2cccnc2)cc1 (some centres not stated)	-2.1
CCS(=O)(=O)Nc1ccc2c(c1)C(=O)N(C)C[C@H](OC)[C@@H](C)CN(CC1CCCCC1)[C@H](C)CO2	-0.2
CO[C@@H]1CN(C)C(=O)c2cc(NC(=O)c3ccc(Oc4ccccc4)cc3)ccc2OC[C@H](C)NC[C@@H]1C	-8*
CN(C)CC(=O)N1CC(=O)N2[C@@H](CO)[C@H](c3ccc(-c4ccc(C#N)cc4)cc3)[C@@H]2C1	2.8
Cc1noc(C)c1S(=O)(=O)N(C)C[C@@H]1OCCCC[C@@H](C)Oc2ccc(NS(=O)(=O)c3cn(C)cn3)cc2C(=O)N([C@H](C)CO)C[C@@H]1C	-1.5
C[C@@H]1CCCCO[C@@H](CN(C)C(=O)Nc2cccc3ccccc23)[C@H](C)CN([C@H](C)CO)C(=O)c2cc(NC(=O)CCC(F)(F)F)ccc2O1	1.1
CC(C)CC#Cc1ccc([C@H]2[C@H](CO)N3C(=O)CN(C(=O)NC4CCCCC4)C[C@@H]23)cc1	0.26
O=C(Nc1ccccc1F)N1CCCCN2[C@H](CO)[C@@H](c3ccc(C#Cc4ccccc4)cc3)[C@H]2C1	-4.1*
N#C[C@@H]1[C@H](c2ccc(-c3cccc(F)c3)cc2)[C@H](CO)N1C(=O)CN1CCOCC1	-0.67
CCC(=O)N1CC(=O)N2[C@H](CO)[C@@H](c3ccc(-c4ccccc4F)cc3)[C@H]2C1	0.87
N#C[C@H]1N[C@@H](CO)[C@H]1c1ccc(C#Cc2ccccc2F)cc1	-4*
O=C(NC[C@@H]1[C@H](c2ccccc2)[C@H](CO)N1CC1CCCC1)c1ccccc1	2.5
CCS(=O)(=O)N1CC(=O)N2[C@H](C1)[C@@H](c1ccc(C#Cc3cccc(F)c3)cc1)[C@@H]2CO	-1.6
COc1cccc(-c2ccc([C@@H]3[C@@H](C#N)N(C(=O)Cc4ccncc4)[C@@H]3CO)cc2)c1	-10*
O=C(Nc1ccccc1F)N1CC(=O)N2[C@H](C1)[C@@H](c1ccc(-c3ccc(F)cc3)cc1)[C@@H]2CO	-1.3
C[C@@H]1CCn2cc(nn2)COC[C@@H](c2ccccc2)NC1=O	0.6
N#C[C@@H]1[C@H](c2ccc(-c3ccccc3)cc2)[C@H](CO)N1C(=O)Cc1ccccc1	2
O=C(CC1CC1)N1CC(=O)N2[C@H](C1)[C@H](c1ccc(/C=C/c3ccccc3)cc1)[C@@H]2CO	-3.8*
C(=C\c1ccc(C2[C@H]3CNC[C@@H]2N3Cc2cncnc2)cc1)/c1ccccc1 (some centres not stated)	0.52
COc1ccccc1-c1ccc(C2[C@@H]3CN(Cc4nccs4)C[C@H]2N3)cc1 (some centres not stated)	-0.059
O=C(c1ccc(F)cc1)N1CCCCN2[C@H](CO)[C@H](c3ccc(C#CC4(O)CCCC4)cc3)[C@H]2C1	-3.2*
COc1ccc(NC(=O)N2CCCCN3[C@H](C2)[C@H](c2ccc(-c4ccccc4C)cc2)[C@@H]3CO)cc1	4.2
COc1ccccc1S(=O)(=O)N1C[C@@H]2N[C@H](C1)C2c1ccc(-c2ccc(F)cc2)cc1 (some centres not stated)	3
CC(C)C#Cc1ccc([C@@H]2[C@@H](CO)N3CCCCN(C(=O)NC(C)C)C[C@H]23)cc1	0.57
COc1cccc(NC(=O)N2CC(=O)N3[C@H](CO)[C@@H](c4ccc(C#CCC5CCCC5)cc4)[C@H]3C2)c1	0.063
